Where “and” joins values, the source holds several entries; their conditions need not be identical. Equal values may be shown once. Out of some 5,500 compounds screened, about 2,000 (36%) were called active. Another 18% or so got no clear call; they are omitted. Rule as the data show it: active = normalized growth mostly below about 0.91 (no sharp cut-off); inconclusive = no clear call, values can overlap the other calls; inactive = mostly above about 0.92. The list shows a part of the results.
Assay: chemical genetic growth profiling, strain panel (AID 1159580);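 also: tested at 20 µM; growth read once vehicle control cultures reached saturation at 30 °C; 1 = growth at the plate median or of vehicle wells; lower values mean less growth of the strain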
Conditions: S. cerevisiae deletion strains, growth OD

Measured: normalized growth

CC1(C)C[C@@H]2C(=O)CC[C@H]3O[C@]3(C)CC[C@H]21
inactive: locus YAL013W, strain DEP1, active compounds read low 1.01 | locus YAL021C, strain ccr4, active compounds read low 0.98 | locus YAL026C, strain drs2, active compounds read low 1.04 | locus YAL030W, strain snc1, active compounds read low 1.01 | locus YBL061C, strain skt5, active compounds read low 1.03 | locus YBR009C, strain hhf1, active compounds read low 1.02 | locus YBR021W, strain FUR4, active compounds read low 1.01 | locus YBR023C, strain chs3, active compounds read low 1.02 | locus YBR171W, strain sec66, active compounds read low 1.02 | locus YBR229C, strain ROT2, active compounds read low 1 | locus YBR231C, strain swc5, active compounds read low 1 | locus YBR279W, strain paf1, active compounds read low 1 | locus YCL011C, strain gbp2, active compounds read low 1.02 | locus YCL016C, strain dcc1, active compounds read low 1.01 | locus YCL029C, strain bik1, active compounds read low 0.994 | locus YCL061C, strain MRC1, active compounds read low 1.01 | locus YCL069W, strain vba3, active compounds read low 1.01 | locus YCR088W, strain abp1, active compounds read low 1.01 | locus YDL005C, strain med2, active compounds read low 1.01 | locus YDL035C, strain GPR1, active compounds read low 1.01 | locus YDL040C, strain nat1, active compounds read low 1.02 | locus YDL074C, strain BRE1, active compounds read low 1.04 | locus YDL101C, strain DUN1, active compounds read low 1.02 | locus YDL134C, strain PPH21, active compounds read low 1.01 | locus YDL185W, strain tfp1, active compounds read low 0.995 | locus YDL192W, strain arf1, active compounds read low 0.996 | locus YDR001C, strain nth1, active compounds read low 1.02 | locus YDR069C, strain doa4, active compounds read low 1.03 | locus YDR101C, strain arx1, active compounds read low 0.986 | locus YDR137W, strain rgp1, active compounds read low 1.02 | locus YDR150W, strain NUM1, active compounds read low 1.01 | locus YDR159W, strain sac3, active compounds read low 1.05 | locus YDR162C, strain NBP2, active compounds read low 1.02 | locus YDR195W, strain ref2 1.01 | locus YDR297W, strain sur2, active compounds read low 1.01 | locus YDR318W, strain mcm21, active compounds read low 0.994 | locus YDR334W, strain swr1, active compounds read low 1.01 | locus YDR335W, strain msn5, active compounds read low 1.01 | locus YDR388W, active compounds read low 0.996 | locus YDR392W, strain spt3, active compounds read low 0.914 | locus YDR502C, strain sam2, active compounds read low 0.994 | locus YEL003W, strain gim4, active compounds read low 1.01 | locus YEL037C, strain rad23, active compounds read low 1.01 | locus YEL061C, strain CIN8 (second series), active compounds read low 1.02 | locus YEL061C, strain CIN8, active compounds read low 1 | locus YER015W, strain faa2, active compounds read low 1.01 | locus YER016W, strain bim1, active compounds read low 1.01 | locus YER110C, active compounds read low 0.989 | locus YER111C, strain swi4, active compounds read low 1.01 | locus YER155C, strain BEM2 (second series), active compounds read low 1.03 | locus YER155C, strain BEM2, active compounds read low 1 | locus YER167W, strain BCK2, active compounds read low 1.01 | locus YFR010W, strain ubp6, active compounds read low 1.04 | locus YGL078C, strain dbp3, active compounds read low 0.999 | locus YGL086W, strain mad1, active compounds read low 0.966 | locus YGL167C, strain pmr1, active compounds read low 1.02 | locus YGL173C, strain kem1, active compounds read low 1.03 | locus YGL227W, strain vid30, active compounds read low 1.01 | locus YGL240W, strain doc1, active compounds read low 1.02 | locus YGL248W, strain PDE1, active compounds read low 1 | locus YGL253W, strain hxk2, active compounds read low 1.03 | locus YGR078C, strain PAC10, active compounds read low 1.02 | locus YGR135W, strain pre9, active compounds read low 0.999 | locus YGR229C, strain SMI1, active compounds read low 1.01 | locus YGR252W, strain gcn5, active compounds read low 1.01 | locus YHR013C, strain ard1, active compounds read low 1.03 | locus YHR027C, strain rpn1, active compounds read low 1.02 | locus YHR030C, strain SLT2, active compounds read low 1.01 and 0.967 | locus YHR079C, strain IRE1 (second series), active compounds read low 0.996 | locus YHR079C, strain IRE1, active compounds read low 0.953 | locus YHR094C, strain hxt1, active compounds read low 0.998 | locus YHR129C, strain ARP1, active compounds read low 1.01 | locus YHR142W, strain chs7, active compounds read low 1.02 | locus YHR200W, strain rpn10, active compounds read low 0.997 | locus YIL066C, strain RNR3, active compounds read low 1 | locus YIL073C, strain SPO22, active compounds read low 0.968 | locus YIL125W, strain kgd1, active compounds read low 0.998 | locus YIR030C, strain dcg1, active compounds read low 0.986 | locus YJL092W, strain hpr5, active compounds read low 1.02 | locus YJL095W, strain BCK1 (second series), active compounds read low 1.04 | locus YJL095W, strain BCK1, active compounds read low 1.01 and 0.961 | locus YJL115W, strain asf1, active compounds read low 1.01 | locus YJL129C, strain trk1, active compounds read low 1.02 | locus YJL134W, strain LCB3, active compounds read low 1.01 | locus YJL154C, strain vps35, active compounds read low 1.01 | locus YJL164C, strain tpk1, active compounds read low 0.995 | locus YJL166W, strain qcr8, active compounds read low 1.04 | locus YJL168C, strain set2, active compounds read low 0.994 | locus YJL187C, strain SWE1 (second series), active compounds read low 1.02 | locus YJL187C, strain SWE1, active compounds read low 1 | locus YJR043C, strain POL32, active compounds read low 1 | locus YJR066W, strain TOR1, active compounds read low 0.998

From PubChem BioAssay AID1159580 (chemical genetic matrix, 2015)
